Test results reported in the supplement of paper PMC11732987, “Enantioselective OTUD7B fragment discovery through chemoproteomics screening and high-throughput optimisation” (Communications Chemistry, 2025).
Values without a mark were called inactive.

Key:
Assay in all cases: log2 ratio of Biotin-Ahx-Ub-VS probe labelling (fragment/DMSO); higher = less target engagement (more negative = stronger competition), active = hit call of the paper (q ≤ 0.05, log2 ratio ≤ -1)
Conditions in all cases: compound concentration: 200 uM; treatment time: 3 h
USP19 = target: T1, USP19 (UniProt O94966)
T1 sequence (whole entry): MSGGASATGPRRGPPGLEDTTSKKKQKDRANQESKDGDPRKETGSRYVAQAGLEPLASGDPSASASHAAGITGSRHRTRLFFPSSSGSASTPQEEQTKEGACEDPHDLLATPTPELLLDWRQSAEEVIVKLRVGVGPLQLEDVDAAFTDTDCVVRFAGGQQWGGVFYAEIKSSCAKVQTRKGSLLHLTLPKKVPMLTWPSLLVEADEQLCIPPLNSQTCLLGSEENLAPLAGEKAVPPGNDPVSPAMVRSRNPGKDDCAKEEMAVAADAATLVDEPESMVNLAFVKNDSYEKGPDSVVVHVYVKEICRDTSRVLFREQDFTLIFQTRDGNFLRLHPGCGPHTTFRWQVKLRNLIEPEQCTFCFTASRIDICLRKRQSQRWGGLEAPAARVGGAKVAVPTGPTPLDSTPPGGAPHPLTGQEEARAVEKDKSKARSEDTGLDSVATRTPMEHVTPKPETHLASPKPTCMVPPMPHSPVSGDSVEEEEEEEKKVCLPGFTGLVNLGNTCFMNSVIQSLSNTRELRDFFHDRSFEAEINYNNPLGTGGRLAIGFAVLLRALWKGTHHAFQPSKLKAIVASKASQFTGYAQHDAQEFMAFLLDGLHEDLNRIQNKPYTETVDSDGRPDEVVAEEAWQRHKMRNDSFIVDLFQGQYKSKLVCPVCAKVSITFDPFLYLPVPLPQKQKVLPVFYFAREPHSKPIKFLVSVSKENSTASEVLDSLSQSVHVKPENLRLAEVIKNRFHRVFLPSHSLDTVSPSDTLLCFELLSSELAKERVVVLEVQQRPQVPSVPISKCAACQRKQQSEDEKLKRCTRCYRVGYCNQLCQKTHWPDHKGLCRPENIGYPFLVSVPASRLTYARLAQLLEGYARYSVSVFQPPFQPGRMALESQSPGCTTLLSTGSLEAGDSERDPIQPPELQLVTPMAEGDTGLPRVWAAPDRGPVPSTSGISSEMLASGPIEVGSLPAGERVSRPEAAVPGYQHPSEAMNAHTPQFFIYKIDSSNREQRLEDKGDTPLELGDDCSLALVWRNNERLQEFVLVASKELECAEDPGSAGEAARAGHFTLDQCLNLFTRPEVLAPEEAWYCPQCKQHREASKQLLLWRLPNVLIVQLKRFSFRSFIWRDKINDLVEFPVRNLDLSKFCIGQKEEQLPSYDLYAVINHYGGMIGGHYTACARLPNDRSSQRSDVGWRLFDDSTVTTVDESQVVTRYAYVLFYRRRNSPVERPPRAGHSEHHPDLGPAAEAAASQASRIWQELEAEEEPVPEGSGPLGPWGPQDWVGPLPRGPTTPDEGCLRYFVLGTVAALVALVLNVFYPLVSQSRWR
How it was run: (§1)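 Triplicate samples of HEK293T lysate, 495 µg each, received fragment at 200 µM or vehicle for 3 h, followed by Biotin-Ahx-Ub-VS (0.5 µM final) for 1 h. After NeutrAvidin enrichment of labelled DUBs and LysC/trypsin digestion, peptides were run by diaPASEF LC-MS/MS. The values are average log2 fragment/vehicle ratios from global-median-normalised Spectronaut label-free quantities, tested by unpaired t-test on proteins having ≥2 unique peptides.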

USP22 = target: T2, USP22 (UniProt Q9UPT9)
T2 sequence (whole entry): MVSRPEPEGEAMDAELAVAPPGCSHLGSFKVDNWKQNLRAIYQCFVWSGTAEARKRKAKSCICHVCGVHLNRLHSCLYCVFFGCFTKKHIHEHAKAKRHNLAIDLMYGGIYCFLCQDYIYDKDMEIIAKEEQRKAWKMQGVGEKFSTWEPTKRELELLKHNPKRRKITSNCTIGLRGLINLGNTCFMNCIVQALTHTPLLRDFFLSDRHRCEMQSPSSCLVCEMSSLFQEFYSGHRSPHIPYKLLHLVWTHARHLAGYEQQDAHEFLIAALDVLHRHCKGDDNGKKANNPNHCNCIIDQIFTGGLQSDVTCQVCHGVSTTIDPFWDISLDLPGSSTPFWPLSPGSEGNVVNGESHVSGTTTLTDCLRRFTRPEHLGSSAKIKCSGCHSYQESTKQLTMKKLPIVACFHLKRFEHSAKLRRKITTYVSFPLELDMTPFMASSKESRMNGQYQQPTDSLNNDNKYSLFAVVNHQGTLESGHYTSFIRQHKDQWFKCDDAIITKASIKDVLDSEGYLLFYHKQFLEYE
How it was run: as §1

USP24 = USP24 (UniProt Q9UPU5)
How it was run: as §1

USP25 = target: T3, USP25 (UniProt Q9UHP3)
T3 sequence (whole entry): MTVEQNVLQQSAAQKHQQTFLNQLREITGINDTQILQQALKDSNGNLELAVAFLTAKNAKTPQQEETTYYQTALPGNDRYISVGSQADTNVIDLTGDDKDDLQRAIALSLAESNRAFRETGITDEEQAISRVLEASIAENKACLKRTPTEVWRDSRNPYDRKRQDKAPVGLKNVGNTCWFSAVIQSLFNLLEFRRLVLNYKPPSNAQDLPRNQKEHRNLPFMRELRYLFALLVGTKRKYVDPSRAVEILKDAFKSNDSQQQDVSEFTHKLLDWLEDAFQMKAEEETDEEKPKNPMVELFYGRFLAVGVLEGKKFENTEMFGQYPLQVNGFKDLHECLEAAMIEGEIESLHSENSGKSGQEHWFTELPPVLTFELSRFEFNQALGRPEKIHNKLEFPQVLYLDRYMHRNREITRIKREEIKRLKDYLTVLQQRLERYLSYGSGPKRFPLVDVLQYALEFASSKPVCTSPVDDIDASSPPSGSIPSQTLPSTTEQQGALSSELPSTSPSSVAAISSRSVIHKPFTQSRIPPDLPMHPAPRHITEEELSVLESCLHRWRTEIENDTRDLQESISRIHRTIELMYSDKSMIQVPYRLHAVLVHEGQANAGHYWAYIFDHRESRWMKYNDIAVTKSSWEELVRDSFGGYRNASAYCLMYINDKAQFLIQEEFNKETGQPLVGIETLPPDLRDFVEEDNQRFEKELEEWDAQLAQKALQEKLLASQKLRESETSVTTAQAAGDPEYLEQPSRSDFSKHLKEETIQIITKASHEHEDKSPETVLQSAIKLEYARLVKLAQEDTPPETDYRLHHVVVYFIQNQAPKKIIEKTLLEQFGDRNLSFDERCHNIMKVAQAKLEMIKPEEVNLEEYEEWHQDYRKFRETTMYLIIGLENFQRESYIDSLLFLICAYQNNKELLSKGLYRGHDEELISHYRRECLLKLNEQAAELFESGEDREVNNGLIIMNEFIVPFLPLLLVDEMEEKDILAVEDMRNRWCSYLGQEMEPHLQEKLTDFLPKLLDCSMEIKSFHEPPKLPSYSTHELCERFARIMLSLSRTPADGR
How it was run: as §1

USP28 = target: T4, USP28 (UniProt Q96RU2)
T4 sequence (whole entry): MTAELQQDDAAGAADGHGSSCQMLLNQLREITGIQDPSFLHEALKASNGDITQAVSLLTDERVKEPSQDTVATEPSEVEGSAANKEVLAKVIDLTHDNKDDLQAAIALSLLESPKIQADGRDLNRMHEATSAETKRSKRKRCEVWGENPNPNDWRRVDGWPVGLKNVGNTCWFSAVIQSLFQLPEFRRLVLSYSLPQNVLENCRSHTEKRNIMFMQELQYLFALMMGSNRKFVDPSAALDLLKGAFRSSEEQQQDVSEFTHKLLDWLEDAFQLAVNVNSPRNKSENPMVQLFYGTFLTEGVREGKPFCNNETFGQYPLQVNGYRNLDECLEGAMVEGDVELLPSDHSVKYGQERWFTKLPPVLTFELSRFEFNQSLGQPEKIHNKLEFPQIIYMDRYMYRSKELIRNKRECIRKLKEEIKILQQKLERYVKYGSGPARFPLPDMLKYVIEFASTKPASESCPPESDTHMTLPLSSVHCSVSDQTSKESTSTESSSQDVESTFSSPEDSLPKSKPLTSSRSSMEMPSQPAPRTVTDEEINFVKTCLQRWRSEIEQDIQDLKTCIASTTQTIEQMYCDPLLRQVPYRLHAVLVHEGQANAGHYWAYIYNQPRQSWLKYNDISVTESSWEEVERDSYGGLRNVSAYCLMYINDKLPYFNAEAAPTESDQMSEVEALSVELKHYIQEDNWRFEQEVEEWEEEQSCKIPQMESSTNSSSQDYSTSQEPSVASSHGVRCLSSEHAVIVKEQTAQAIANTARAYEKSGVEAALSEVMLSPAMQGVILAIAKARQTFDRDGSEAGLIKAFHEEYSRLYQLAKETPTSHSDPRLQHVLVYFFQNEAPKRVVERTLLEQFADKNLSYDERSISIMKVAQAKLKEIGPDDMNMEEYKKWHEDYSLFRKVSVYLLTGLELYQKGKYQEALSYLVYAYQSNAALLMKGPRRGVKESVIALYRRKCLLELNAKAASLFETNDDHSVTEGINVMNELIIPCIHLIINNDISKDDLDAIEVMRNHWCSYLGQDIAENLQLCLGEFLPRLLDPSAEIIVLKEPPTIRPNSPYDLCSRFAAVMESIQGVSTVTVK
How it was run: as §1

USP24, sequence (Q9UPU5 whole entry): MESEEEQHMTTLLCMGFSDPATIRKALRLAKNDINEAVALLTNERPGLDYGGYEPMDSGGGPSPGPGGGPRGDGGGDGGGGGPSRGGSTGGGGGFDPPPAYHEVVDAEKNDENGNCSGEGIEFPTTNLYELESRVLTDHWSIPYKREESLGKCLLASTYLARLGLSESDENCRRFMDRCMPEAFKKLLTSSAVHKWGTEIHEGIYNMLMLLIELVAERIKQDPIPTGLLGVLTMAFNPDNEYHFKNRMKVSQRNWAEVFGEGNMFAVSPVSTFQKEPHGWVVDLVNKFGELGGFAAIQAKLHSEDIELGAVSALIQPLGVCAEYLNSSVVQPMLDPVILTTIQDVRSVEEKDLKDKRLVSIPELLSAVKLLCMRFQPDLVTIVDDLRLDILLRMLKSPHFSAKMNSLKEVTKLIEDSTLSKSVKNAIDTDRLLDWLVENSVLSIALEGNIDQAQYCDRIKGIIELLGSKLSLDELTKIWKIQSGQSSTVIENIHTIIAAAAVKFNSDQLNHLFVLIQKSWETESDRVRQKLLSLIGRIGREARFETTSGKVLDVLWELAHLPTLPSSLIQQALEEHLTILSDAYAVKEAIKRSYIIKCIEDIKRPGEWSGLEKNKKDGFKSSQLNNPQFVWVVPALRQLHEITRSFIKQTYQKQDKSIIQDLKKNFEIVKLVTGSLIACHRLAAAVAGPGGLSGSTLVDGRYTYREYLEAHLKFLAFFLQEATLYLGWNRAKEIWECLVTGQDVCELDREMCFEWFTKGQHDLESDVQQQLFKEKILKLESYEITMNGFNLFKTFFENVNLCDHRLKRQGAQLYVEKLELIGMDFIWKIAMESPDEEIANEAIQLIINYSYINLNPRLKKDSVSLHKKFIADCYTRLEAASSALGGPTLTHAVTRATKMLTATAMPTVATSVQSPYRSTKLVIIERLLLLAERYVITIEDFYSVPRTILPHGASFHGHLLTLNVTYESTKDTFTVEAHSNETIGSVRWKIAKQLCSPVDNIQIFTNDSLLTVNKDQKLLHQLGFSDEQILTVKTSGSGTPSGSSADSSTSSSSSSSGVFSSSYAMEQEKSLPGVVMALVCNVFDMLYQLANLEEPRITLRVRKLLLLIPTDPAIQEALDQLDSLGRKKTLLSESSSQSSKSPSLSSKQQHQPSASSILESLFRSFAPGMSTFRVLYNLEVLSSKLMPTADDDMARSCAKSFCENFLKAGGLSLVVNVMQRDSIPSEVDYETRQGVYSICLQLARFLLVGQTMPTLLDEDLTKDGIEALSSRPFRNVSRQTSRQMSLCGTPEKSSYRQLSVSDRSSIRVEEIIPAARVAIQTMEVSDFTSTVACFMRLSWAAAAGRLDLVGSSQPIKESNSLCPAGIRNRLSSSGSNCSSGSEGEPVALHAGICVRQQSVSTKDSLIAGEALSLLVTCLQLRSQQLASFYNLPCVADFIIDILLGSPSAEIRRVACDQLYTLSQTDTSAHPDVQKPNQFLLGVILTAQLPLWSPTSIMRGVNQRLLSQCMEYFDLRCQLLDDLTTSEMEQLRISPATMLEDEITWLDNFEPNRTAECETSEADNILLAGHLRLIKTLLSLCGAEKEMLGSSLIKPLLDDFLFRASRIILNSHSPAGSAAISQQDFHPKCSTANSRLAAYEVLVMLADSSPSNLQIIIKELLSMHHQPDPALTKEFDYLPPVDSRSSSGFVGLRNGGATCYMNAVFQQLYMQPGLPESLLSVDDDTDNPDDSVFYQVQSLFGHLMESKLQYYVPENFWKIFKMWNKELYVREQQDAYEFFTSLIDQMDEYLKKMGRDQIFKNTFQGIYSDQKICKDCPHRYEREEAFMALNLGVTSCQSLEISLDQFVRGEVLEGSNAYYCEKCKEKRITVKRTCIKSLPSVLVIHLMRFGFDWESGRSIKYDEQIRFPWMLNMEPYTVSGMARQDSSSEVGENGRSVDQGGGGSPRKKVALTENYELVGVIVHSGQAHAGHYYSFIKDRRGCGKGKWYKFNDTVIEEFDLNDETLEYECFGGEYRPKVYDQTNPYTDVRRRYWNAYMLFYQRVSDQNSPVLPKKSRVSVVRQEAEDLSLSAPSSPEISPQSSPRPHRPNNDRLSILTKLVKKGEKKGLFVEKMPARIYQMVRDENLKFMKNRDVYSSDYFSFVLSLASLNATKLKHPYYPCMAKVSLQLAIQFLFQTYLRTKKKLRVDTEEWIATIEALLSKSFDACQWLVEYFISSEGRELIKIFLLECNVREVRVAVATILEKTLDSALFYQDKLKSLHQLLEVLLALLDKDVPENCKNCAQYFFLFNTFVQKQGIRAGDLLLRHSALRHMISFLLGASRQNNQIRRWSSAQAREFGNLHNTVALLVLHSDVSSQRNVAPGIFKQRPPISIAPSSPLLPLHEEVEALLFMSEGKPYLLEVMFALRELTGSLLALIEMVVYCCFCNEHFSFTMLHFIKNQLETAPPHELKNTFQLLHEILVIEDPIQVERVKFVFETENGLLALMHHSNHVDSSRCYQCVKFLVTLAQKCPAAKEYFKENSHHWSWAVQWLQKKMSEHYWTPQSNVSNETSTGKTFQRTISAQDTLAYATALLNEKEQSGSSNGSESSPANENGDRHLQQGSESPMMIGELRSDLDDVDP

O=C(CCl)N1CCc2[nH]c3ccccc3c2C1
log2 ratio of Biotin-Ahx-Ub-VS probe labelling (USP19): -0.968
log2 ratio of Biotin-Ahx-Ub-VS probe labelling (USP22): -0.357
log2 ratio of Biotin-Ahx-Ub-VS probe labelling (USP24): -1.93 (active)
log2 ratio of Biotin-Ahx-Ub-VS probe labelling (USP25): -0.589
log2 ratio of Biotin-Ahx-Ub-VS probe labelling (USP28): -0.765
